Several values for one entry are separate records, joined by “and”; a condition that tells them apart may be missing. Identical values can stand only once. Compounds without any hit were thinned out: in the full panel of roughly 83,000, 20% have a hit.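 Interpretation: 100, growth as untreated; towards 0, rising growth inhibition; 0, no net growth; 0 to -100, cell death. Compounds scoring below 10 were considered active.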 Activity calls are given as the source filed them.
Assays:
Assay in all cases: NCI-60 one-dose screen, 48 h (100 = growth as untreated, 0 = no growth, -100 = all killed)
Conditions in all cases: 10 µM unless noted
[1] = system: NCI-H23 lung
[2] = system: NCI-H226 lung
[3] = system: NCI-H322M lung
[4] = system: HOP-62 NSCLC
[5] = system: NCI-H460 lung
[6] = system: HOP-92 NSCLC
[7] = system: NCI-H522 lung
[8] = system: A549/ATCC NSCLC
[9] = system: 786-0 renal
[10] = system: COLO 205 colon
[11] = system: DU-145 prostate
[12] = system: K-562 leukemia
[13] = system: MALME-3M melanoma
[14] = system: MDA-MB-231 breast
[15] = system: RXF 393 renal
[16] = system: SF-268 CNS
[17] = system: SF-295 CNS
[18] = system: SF-539 CNS
[19] = system: UACC-257 melanoma
[20] = system: M14 melanoma

Measured: growth

C=CCN1C(=O)c2ccccc2C1=O
inactive: [1] 103% | [2] 101% | [3] 102% | [4] 104% | [5] 101% | [6] 80.9% | [7] 86% | [8] 100% | [9] 103% | [10] 98.4% | [11] 107% | [12] 106% | [13] 120% | [14] 106% | [15] 104% | [16] 106% | [17] 109% | [18] 95.3% | [19] 102%

COc1ccccc1OCC(O)CO (stereo not given)
3.64% (active) and 96.5% (inactive): [17]
inactive: [1] 106% and 103% | [2] 102% and 94.6% | [3] 75.7% and 115% | [4] 96.8% and 121% | [5] 105% and 113% | [6] 90% | [7] 98.6% and 106% | [8] 96.6% | [9] 97.6% and 102% | [10] 116% | [11] 115% and 123% | [12] 118% and 87.4% | [13] 110% and 105% | [14] 114% and 111% | [15] 110% and 111% | [16] 100% and 114% | [18] 92.3% and 121% | [19] 102% and 105% | [20] 104% and 106%

CC(C)(C)OC(=O)c1ccc(NCc2cc(O)ccc2O)cc1
active: [2] 9.37% | [7] -78.4% | [9] -72.7% | [12] 3.17% | [13] -40.2% | [14] -38.2% | [15] -68.3% | [18] -70.1% | [19] -6.29%
inactive: [1] 59.5% | [3] 84.1% | [4] 45.1% | [5] 53.4% | [6] 17.5% | [8] 40.9% | [10] 10.8% | [11] 57% | [16] 16.5% | [17] 78.4%

COc1ccc([N+](=O)[O-])cc1OC
inactive: [1] 98.5% and 106% | [2] 101% and 98.2% | [3] 105% | [4] 98.2% and 109% | [5] 102% and 111% | [6] 93.5% and 92.7% | [7] 111% and 93.7% | [8] 93% and 92.9% | [9] 104% and 95% | [10] 112% and 115% | [11] 111% and 118% | [12] 102% and 103% | [13] 117% and 104% | [14] 111% and 108% | [15] 114% and 104% | [16] 100% and 108% | [17] 102% and 105% | [18] 93.9% and 98% | [19] 90.1% and 95%

CC(C)=NOC(C)C(=O)O (stereo not given)
inactive: [1] 108% | [2] 104% | [3] 118% | [4] 110% | [5] 107% | [6] 73% | [7] 111% | [8] 98.8% | [9] 97.8% | [10] 111% | [11] 147% | [12] 76.5% | [13] 112% | [14] 99.8% | [15] 116% | [16] 101% | [17] 93.1% | [18] 102% | [19] 92.9%

CN(C)C(=S)N(C)C
inactive: [1] 99.4% | [2] 108% | [3] 140% | [4] 95.6% | [5] 119% | [6] 93.4% | [7] 83.2% | [8] 100% | [9] 108% | [10] 123% | [11] 110% | [12] 106% | [13] 165% | [14] 111% | [15] 114% | [16] 103% | [17] 112% | [18] 99.2% | [19] 107%

From PubChem BioAssay (NCI)
